Inconclusive results are not listed. A call without a number means that no potency is given here. Calls of active or inactive are those of the source. The call rests on the fitted dose curve; in most records, active means well fitted activation curve with a large enough effect; inconclusive means small, poorly fitted or top-dose-only effect; inactive means no such curve, though single readings can be large or run the other way.

The nature of the assay: qHTS Assay for Rab9 Promoter Activators: Hit Validation Using Renilla Luciferase Read-Out for Rab9. The following applies: Huh7 Rab9 promoter Renilla luciferase reporter, 24 h; series mostly up to 76.9 µM. Put shortly: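 Huh7 cells stably carrying promoter-luciferase reporter, exposed to compound for 24 h at 37 deg C. Luminescence read 10 min after adding luciferase detection reagent at room temperature.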
(In general: In qHTS, concentration-response curves come from the screen itself.)
Potency means the concentration at half of the fitted maximal effect.

For the molecule `CCOC(=O)c1ccc(NC(=O)Oc2cc(C)c(Cl)cc2C(C)C)cc1`, the Potency entry is “inactive”.
`O=C(Nc1ccc(-c2nc3cccnc3s2)cc1)c1ccc(Cl)nc1`: the Potency entry is “inactive”.
With `O=C(CSc1nnc(-c2ccc([N+](=O)[O-])cc2)o1)Nc1ccccn1`, the Potency entry is “inactive”.
Consider `Cc1cc(C)cc(N(CC(=O)NC2CCCC2)C(=O)CNC(=O)c2ccco2)c1`, for which the Potency result is “inactive”.
With `COC(=O)CSc1nc2cc3c(cc2cc1C#N)OCO3`, the Potency result was “inactive”.
As to `O=C(CSc1nnc(Cc2cc(=O)[nH]c(=O)[nH]2)n1-c1ccc(Cl)cc1)NC1CCCC1`, the Potency entry was “inactive”.
Take `Cc1ccc2nc(NC(=O)CCn3cccc3)sc2c1`: the Potency result is “inactive”.
Consider `O=C(CSc1nnc(-c2ccccc2)o1)Nc1ccccc1F`, for which the Potency result is “inactive”.
With `CCN(CC(=O)N(CC(C)C)c1c(N)n(CC(C)C)c(=O)[nH]c1=O)Cc1nc2ccccc2c(=O)[nH]1`, the Potency result is “inactive”.
Under `O=C(c1cccc(Oc2ccc([N+](=O)[O-])cc2)c1)N1CCOCC1` stands “inactive”; under `CCOc1ccc(CNC(=O)C2CCCN(S(C)(=O)=O)C2)cc1OC` (stereo not given), “inactive”; under `O=C(CCc1cccc(Cl)c1)NC1CCCN(Cc2ccccc2F)C1` (stereo not given), “inactive”.
Turning to `O=[N+]([O-])c1cnccc1Nc1ccc(F)cc1`, the Potency entry was “inactive”.
Under `COc1cccc(CNC(=O)CN(c2cc(C)cc(C)c2)S(=O)(=O)c2c(C)noc2C)c1` stands “inactive”; under `C=CCn1c(C)nnc1SCC(=O)Nc1nccs1`, “inactive”.
Consider `O=C(O)CSc1nnc(-c2ccncc2)n1CCc1ccccc1`, for which the Potency result was “inactive”.
On to `Cc1cccc(N2CCN(C(=S)c3ccccc3)CC2)c1`, for which the Potency entry is “inactive”.
For the molecule `CC(=O)Nc1ccc(NC(=O)COc2ncnc3ccccc23)cc1`, the Potency result is “inactive”.
Take `CCOC(=O)c1ccccc1NC(=O)CSc1nnc(Cc2cccn2C)n1-c1ccc(F)cc1`: the Potency is 36.8 µM (active).
In the case of `N#C/C(=N\Nc1ccc(Cl)cc1)C(=N)N1CCCCC1` it was “inactive”.

The record behind these values is PubChem BioAssay AID624116 (National Center for Advancing Translational Sciences (NCATS), 2012).
